# Results published in publication PMC7862700, “An all-to-all approach to the identification of sequence-specific readers for epigenetic DNA modifications on cytosine”.
# How the values were obtained:
# Assay in all cases: DAPPL (digital affinity profiling via proximity ligation, sequencing); 10 mM Tris-HCl pH 7.5, 50 mM NaCl, 1 mM DTT, 4% glycerol, room temperature, 30 min; GST-TFs on glutathione beads, 16-mer random dsDNA library, 0.1% formaldehyde crosslink after washing; high values mean tight binding
# FEV = biological target: T1, FEV (Homo sapiens, UniProt Q99581 1-238); details: protein: recombinant; tags: N-terminal GST; dsDNA, one strand shown
# T1 sequence: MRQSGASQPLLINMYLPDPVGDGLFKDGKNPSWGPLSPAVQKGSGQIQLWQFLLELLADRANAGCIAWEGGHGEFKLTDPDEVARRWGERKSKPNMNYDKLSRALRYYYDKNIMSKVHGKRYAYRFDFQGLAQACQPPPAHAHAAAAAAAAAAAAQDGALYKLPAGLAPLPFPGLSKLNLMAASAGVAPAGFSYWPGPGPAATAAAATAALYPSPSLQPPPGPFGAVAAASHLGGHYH
# How it was run: (§1)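 A tag-only sample was pooled with DNA-barcoded human transcription factors that had been expressed in yeast as GST fusions and captured on glutathione beads. The pools were incubated for 30 min at room temperature with 200 nmole of a random double-stranded 16-mer DNA library in Tris/NaCl/DTT/glycerol buffer, then washed, crosslinked with 0.1% formaldehyde, proximity-ligated (BsaI/T4 ligase, 1 h, 37 °C), PCR-amplified and sequenced on an Illumina NextSeq500. Binding signal is each hexamer's read frequency for a factor divided by its frequency for the tag-only sample.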
# ETV5 = ETV5 (Homo sapiens, UniProt P41161 1-510); details: protein: recombinant; tags: N-terminal GST; dsDNA, one strand shown
# How it was run: as §1
# HSF1 = HSF1 (Homo sapiens, UniProt Q00613 1-529); details: protein: recombinant; tags: N-terminal GST; chain copies: 3; dsDNA, one strand shown
# How it was run: as §1
# SPIC = biological target: T2, SPIC (Homo sapiens, UniProt Q8N5J4 1-248); details: protein: recombinant; tags: N-terminal GST; dsDNA, one strand shown
# T2 sequence: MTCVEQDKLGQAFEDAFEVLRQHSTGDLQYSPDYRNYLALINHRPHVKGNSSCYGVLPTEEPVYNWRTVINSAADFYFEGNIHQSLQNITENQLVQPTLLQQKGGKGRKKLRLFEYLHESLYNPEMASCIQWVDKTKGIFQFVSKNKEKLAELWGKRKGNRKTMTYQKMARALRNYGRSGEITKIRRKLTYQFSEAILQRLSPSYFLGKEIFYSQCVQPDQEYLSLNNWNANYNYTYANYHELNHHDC
# How it was run: as §1
# ELF4 = ELF4 (Homo sapiens, UniProt Q99607 1-663); details: protein: recombinant; tags: N-terminal GST; dsDNA, one strand shown
# How it was run: as §1
# ELK4 = biological target: T3, ELK4 (Homo sapiens, UniProt P28324-2 1-405); details: protein: recombinant; tags: N-terminal GST; dsDNA, one strand shown
# T3 sequence: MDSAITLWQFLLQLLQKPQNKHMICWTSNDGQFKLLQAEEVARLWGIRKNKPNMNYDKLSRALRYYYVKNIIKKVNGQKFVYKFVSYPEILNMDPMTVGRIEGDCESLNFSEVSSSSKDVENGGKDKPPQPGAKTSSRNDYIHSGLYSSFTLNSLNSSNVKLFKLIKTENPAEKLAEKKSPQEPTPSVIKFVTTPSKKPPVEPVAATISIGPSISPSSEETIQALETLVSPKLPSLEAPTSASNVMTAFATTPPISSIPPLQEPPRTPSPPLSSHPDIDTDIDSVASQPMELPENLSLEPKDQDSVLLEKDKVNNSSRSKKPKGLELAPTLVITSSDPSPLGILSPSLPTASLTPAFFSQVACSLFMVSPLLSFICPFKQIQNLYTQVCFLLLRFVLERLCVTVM
# How it was run: as §1
# ETV2 = biological target: T4, ETV2 (Homo sapiens, UniProt O00321 1-342); details: protein: recombinant; tags: N-terminal GST; dsDNA, one strand shown
# T4 sequence: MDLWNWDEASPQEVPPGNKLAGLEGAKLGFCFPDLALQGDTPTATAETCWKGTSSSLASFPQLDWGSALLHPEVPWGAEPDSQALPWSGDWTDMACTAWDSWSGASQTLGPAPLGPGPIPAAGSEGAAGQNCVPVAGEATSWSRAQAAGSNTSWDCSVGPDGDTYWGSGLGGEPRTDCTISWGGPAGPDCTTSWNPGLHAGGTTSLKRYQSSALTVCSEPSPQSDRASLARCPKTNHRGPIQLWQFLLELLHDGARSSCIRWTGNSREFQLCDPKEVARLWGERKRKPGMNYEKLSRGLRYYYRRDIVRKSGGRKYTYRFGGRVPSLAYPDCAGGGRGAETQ
# How it was run: as §1
# ELF3 = biological target: T5, ELF3 (Homo sapiens, UniProt P78545 1-371); details: protein: recombinant; tags: N-terminal GST; dsDNA, one strand shown
# T5 sequence: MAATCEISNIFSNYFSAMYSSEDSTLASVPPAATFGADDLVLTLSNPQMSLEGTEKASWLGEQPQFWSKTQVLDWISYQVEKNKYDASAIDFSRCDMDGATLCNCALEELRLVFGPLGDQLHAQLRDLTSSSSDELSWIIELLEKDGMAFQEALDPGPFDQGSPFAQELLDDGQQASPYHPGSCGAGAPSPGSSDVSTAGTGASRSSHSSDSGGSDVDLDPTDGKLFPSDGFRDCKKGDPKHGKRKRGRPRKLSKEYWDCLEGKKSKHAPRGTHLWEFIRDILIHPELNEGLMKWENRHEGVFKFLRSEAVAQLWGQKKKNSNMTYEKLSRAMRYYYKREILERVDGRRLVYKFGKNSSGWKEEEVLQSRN
# How it was run: as §1
# ETV1 = ETV1 (Homo sapiens, UniProt P50549 1-477); details: protein: recombinant; tags: N-terminal GST; dsDNA, one strand shown
# How it was run: as §1
# ETV1, sequence (P50549 whole entry): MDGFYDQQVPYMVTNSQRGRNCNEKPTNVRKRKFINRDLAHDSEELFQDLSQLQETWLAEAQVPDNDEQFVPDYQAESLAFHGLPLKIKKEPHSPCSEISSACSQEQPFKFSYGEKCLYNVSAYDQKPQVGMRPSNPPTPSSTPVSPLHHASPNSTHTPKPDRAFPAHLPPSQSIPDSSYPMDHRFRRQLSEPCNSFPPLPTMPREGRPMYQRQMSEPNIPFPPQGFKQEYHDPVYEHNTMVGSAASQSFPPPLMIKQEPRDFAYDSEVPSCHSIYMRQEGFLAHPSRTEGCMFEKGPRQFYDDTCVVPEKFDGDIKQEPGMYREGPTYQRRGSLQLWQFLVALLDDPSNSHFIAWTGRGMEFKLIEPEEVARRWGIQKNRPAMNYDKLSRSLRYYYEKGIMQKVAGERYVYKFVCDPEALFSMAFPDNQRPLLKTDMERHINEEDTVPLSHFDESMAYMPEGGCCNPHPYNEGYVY
# ETV5, sequence (P41161 whole entry): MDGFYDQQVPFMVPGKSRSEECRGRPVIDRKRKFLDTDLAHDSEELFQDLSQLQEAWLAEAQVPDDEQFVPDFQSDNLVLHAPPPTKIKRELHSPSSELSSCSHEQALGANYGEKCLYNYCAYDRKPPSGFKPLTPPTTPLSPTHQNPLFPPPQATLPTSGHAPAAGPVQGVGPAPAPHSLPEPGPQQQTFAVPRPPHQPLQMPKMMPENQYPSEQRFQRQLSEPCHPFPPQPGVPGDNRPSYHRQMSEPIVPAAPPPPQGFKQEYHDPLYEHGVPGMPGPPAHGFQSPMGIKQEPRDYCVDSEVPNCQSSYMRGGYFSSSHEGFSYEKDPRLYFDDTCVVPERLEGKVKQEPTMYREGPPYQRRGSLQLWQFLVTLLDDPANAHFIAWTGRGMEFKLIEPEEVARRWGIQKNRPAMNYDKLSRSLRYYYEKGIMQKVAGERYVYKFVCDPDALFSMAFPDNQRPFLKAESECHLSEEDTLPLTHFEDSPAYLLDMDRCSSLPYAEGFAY
# HSF1, sequence (Q00613 whole entry): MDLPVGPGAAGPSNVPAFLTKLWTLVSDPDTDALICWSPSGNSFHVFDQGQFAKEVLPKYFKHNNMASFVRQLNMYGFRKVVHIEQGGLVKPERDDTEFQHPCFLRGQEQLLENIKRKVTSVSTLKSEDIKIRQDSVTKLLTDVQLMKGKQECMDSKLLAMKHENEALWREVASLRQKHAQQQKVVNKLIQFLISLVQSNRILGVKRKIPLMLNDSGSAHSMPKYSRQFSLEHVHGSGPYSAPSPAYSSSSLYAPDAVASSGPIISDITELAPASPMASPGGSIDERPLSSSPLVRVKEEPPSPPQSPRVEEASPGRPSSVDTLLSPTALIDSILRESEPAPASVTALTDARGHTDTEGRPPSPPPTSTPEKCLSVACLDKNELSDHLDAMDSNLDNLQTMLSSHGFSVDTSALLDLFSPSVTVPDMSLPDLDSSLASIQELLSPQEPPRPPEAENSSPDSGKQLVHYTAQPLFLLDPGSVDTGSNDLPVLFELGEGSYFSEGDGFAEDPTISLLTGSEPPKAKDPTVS
# ELF4, sequence (Q99607 whole entry): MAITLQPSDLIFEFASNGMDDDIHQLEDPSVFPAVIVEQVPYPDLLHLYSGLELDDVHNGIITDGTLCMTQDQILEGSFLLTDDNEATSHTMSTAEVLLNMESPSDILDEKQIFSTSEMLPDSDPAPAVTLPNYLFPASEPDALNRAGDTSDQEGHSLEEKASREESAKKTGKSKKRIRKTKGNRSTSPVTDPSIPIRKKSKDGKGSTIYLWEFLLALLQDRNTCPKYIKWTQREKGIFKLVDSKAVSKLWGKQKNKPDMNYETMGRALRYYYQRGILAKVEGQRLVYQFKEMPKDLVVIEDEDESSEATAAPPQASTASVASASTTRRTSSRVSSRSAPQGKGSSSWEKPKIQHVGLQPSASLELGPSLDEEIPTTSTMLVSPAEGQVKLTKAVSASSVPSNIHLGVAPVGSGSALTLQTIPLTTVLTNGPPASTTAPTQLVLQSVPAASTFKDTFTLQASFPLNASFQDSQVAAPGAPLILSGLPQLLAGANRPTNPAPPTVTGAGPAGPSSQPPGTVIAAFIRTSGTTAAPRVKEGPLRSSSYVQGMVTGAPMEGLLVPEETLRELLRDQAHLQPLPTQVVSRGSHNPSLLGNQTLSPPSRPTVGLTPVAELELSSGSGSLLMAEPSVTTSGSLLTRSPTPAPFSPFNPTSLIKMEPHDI
sequence,measurement,setting,value
GTTCCC,binding signal,FEV,"1.27 fold enrichment (6-mer frequency, TF over GST control)"
same,binding signal,ETV5,"1.22 fold enrichment (6-mer frequency, TF over GST control)"
same,binding signal,HSF1,"1.26 fold enrichment (6-mer frequency, TF over GST control)"
same,binding signal,SPIC,"1.38 fold enrichment (6-mer frequency, TF over GST control)"
same,binding signal,ELF4,"1.36 fold enrichment (6-mer frequency, TF over GST control)"
same,binding signal,ELK4,"1.19 fold enrichment (6-mer frequency, TF over GST control)"
same,binding signal,ETV2,"1.12 fold enrichment (6-mer frequency, TF over GST control)"
same,binding signal,ELF3,"1.23 fold enrichment (6-mer frequency, TF over GST control)"
same,binding signal,ETV1,"1.39 fold enrichment (6-mer frequency, TF over GST control)"
